Activity calls are given as the source filed them.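 How the source made its calls, unless noted: active means compound raises insulin release from rat beta cells at 5 mM glucose, no numeric limit stated; inactive means the rest.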
What was measured:
[1] = Wnt pathway potentiators raising nuclear beta-catenin – imaging, WNT3A-conditioned medium, mouse C2C12, NPC library, primary screen (AID 1117326; in the data active means nuclear beta-catenin stimulation mostly above about 4.2%, no sharp cut-off; inactive means mostly below about 10%; further: reference of the scale not given here); conditions: stronger effect = higher value
[2] = stimulators of insulin release from INS-1E, primary screen, cell-based, 5 mM glucose, NPC library (AID 1117329); conditions: rat INS-1E insulin secretion, at 10 µM, stronger effect = higher value; further: reference of the scale not given here
[3] = growth inhibition of GSK3B-pretreated HCT116 cells – cell-based, CellTiter-Glo, 0.2 to 20 µM (AID 1117336;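 active means compounds lowering colon cancer cell viability after pretreatment blocking the GSK3B kinase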); conditions: HCT116 viability after GSK3B inhibitor, at 20 µM, stronger effect = higher value
[4] = inhibition of endothelial tube formation, primary screen, imaging, VEGF stimulated, CD31 staining, tube area, NPC library (AID 1117340;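 active means compound that reduces growth-factor-driven endothelial tube area in a mixed cell culture, no cutoff stated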); conditions: VEGF-stimulated ADSC/ECFC co-culture, at 10 µM, stronger effect = higher value
[5] = GLP1 release stimulators, primary, NCI-H716, NPC library (AID 1117341;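 active means compound raises GLP1 secretion from the human gut endocrine cells, with no numeric limit stated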; further: reference of the scale not given here); conditions: NCI-H716 cells, at 10 µM, stronger effect = higher value
[6] = HCT116 colon cancer cell growth inhibition, primary screen, CellTiter-Glo luminescence, NPC library (AID 1117342;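 active means compounds that lower survival of HCT116 colon cancer cells in the luminescence readout, no numeric limit stated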); conditions: at 20 µM (top of the series)
[7] = reduced SW480 viability measured with CellTiter-Glo, NPC library, primary (AID 1117343;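 active means compounds that lower viability of the colon cancer cells in the luminescence readout, with no numeric limit stated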); conditions: CellTiter-Glo luminescence; at 20 µM (top of the series)
[8] = NPC library primary testing for decreased DLD-1 cell viability via CellTiter-Glo (AID 1117346;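 active means compounds that lower survival of DLD-1 colon cancer cells in the luminescence readout, no cutoff given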); conditions: DLD-1 viability, CellTiter-Glo luminescence; at 20 µM (top of the series)

Which results are given for `Nc1nnnn1-c1ccccc1`?
nuclear beta-catenin stimulation ([1]; at 10 µM): -0.2% (inactive); nuclear beta-catenin stimulation ([1]; stimulation, at 2 µM): 0.5%; insulin secretion stimulation [2]: -1.6% (inactive); viability decrease [3]: -7.65% (inactive); tube area decrease [4]: -14.5% (inactive); GLP1 secretion stimulation [5]: 2.4% (inactive); inhibition of viability [6]: 5.4% (inactive); viability decrease (inhibition) [7]: 56.4% (active); viability decrease (inhibition) [8]: -1.05% (inactive)

Which nuclear beta-catenin stimulation ([1]; at 10 µM) does the source give for `O=C(O)c1cc(O)c2c(c1)[O][Bi][O]2` here?
Its nuclear beta-catenin stimulation is -2.2% (inactive).

And the nuclear beta-catenin stimulation ([1]; stimulation, at 2 µM)?
Its nuclear beta-catenin stimulation is 1%.

What about the insulin secretion stimulation [2] of the same molecule?
Its insulin secretion stimulation is -0.6% (inactive).

What about the viability decrease [3] of the same molecule?
The viability decrease was -0.3% (inactive).

What about the tube area decrease [4] of the same molecule?
Its tube area decrease is 11.1% (inactive).

And the GLP1 secretion stimulation [5]?
Its GLP1 secretion stimulation is -0.5% (inactive).

And the inhibition of viability [6]?
Its inhibition of viability is 4.4% (inactive).

What about the viability decrease (inhibition) [7] of the same molecule?
Its viability decrease (inhibition) is 26.3% (inactive).

And the viability decrease (inhibition) [8]?
The viability decrease (inhibition) was 0.3% (inactive).

Which nuclear beta-catenin stimulation ([1]; at 10 µM) does the source give for `Cc1cccc(C)c1NC(=O)CN1CCCC1` here?
Its nuclear beta-catenin stimulation is -0.4% (inactive).

And the nuclear beta-catenin stimulation ([1]; stimulation, at 2 µM)?
Its nuclear beta-catenin stimulation is 0.7%.

What about the insulin secretion stimulation [2] of the same molecule?
The insulin secretion stimulation was 0.6% (inactive).

What about the viability decrease [3] of the same molecule?
Its viability decrease is 4.2% (inactive).

What about the tube area decrease [4] of the same molecule?
Its tube area decrease is -6.7% (inactive).

And the GLP1 secretion stimulation [5]?
The GLP1 secretion stimulation was 1.1% (inactive).

And the inhibition of viability [6]?
The inhibition of viability was 37.9% (inactive).

And the viability decrease (inhibition) [7]?
The viability decrease (inhibition) was 3.5% (inactive).

What about the viability decrease (inhibition) [8] of the same molecule?
The viability decrease (inhibition) was 2.4% (inactive).

Which nuclear beta-catenin stimulation ([1]; at 10 µM) does the source give for `O=C1CCC(=O)N1CO` here?
The nuclear beta-catenin stimulation was -2.4% (inactive).

And the nuclear beta-catenin stimulation ([1]; stimulation, at 2 µM)?
The nuclear beta-catenin stimulation was -0.7%.

And the insulin secretion stimulation [2]?
Its insulin secretion stimulation is 3.1% (inactive).

What about the viability decrease [3] of the same molecule?
Its viability decrease is -0.6% (inactive).

And the tube area decrease [4]?
The tube area decrease was -5.1% (inactive).

What about the GLP1 secretion stimulation [5] of the same molecule?
Its GLP1 secretion stimulation is -1.4% (inactive).

What about the inhibition of viability [6] of the same molecule?
The inhibition of viability was 1.8% (inactive).

What about the viability decrease (inhibition) [7] of the same molecule?
The viability decrease (inhibition) was 9.6% (inactive).

And the viability decrease (inhibition) [8]?
Its viability decrease (inhibition) is -2.7% (inactive).

Which nuclear beta-catenin stimulation ([1]; at 10 µM) does the source give for `CC1(S(=O)(=O)O)CC(=O)c2ccccc2C1=O` (stereo not given) here?
Its nuclear beta-catenin stimulation is 30.3% (inactive).

What about the nuclear beta-catenin stimulation ([1]; stimulation, at 2 µM) of the same molecule?
Its nuclear beta-catenin stimulation is -0.2%.

And the insulin secretion stimulation [2]?
Its insulin secretion stimulation is -0.7% (inactive).

What about the viability decrease [3] of the same molecule?
The viability decrease was 98.8% (active).

What about the tube area decrease [4] of the same molecule?
The tube area decrease was 54.7% (active).

What about the GLP1 secretion stimulation [5] of the same molecule?
The GLP1 secretion stimulation was 1.2% (inactive).

And the inhibition of viability [6]?
Its inhibition of viability is 99.2% (active).

What about the viability decrease (inhibition) [7] of the same molecule?
The viability decrease (inhibition) was 102% (active).

And the viability decrease (inhibition) [8]?
Its viability decrease (inhibition) is 102% (active).

What does the source list for `OC1(c2ccccc2)CCNCC1`?
nuclear beta-catenin stimulation ([1]; at 10 µM): 0.2% (inactive); nuclear beta-catenin stimulation ([1]; stimulation, at 2 µM): 0.6%; insulin secretion stimulation [2]: -0.5% (inactive); viability decrease [3]: 6% (inactive); tube area decrease [4]: -1% (inactive); GLP1 secretion stimulation [5]: 6.9% (inactive); inhibition of viability [6]: 12.8% (inactive); viability decrease (inhibition) [7]: 5.3% (inactive); viability decrease (inhibition) [8]: 11.1% (inactive)

Which results are given for `CNC(=O)CN(CCN(CCN(CC(=O)[O-])CC(=O)NC)CC(=O)[O-])CC(=O)[O-].O.[Gd+3]`?
nuclear beta-catenin stimulation ([1]; at 10 µM): 1.4% (inactive); nuclear beta-catenin stimulation ([1]; stimulation, at 2 µM): -0.1%; insulin secretion stimulation [2]: 0.2% (inactive); viability decrease [3]: 38.3% (inactive); tube area decrease [4]: 18.9% (inactive); GLP1 secretion stimulation [5]: -4.4% (inactive); inhibition of viability [6]: 25.4% (inactive); viability decrease (inhibition) [7]: 30.9% (inactive); viability decrease (inhibition) [8]: 3.8% (inactive)

With `CC(=O)OC[C@H]1O[C@@H](OC(C)=O)[C@H](OC(C)=O)[C@@H]1OC(C)=O` as the molecule, how does the nuclear beta-catenin stimulation ([1]; at 10 µM) read?
The nuclear beta-catenin stimulation was -0.3% (inactive).

What about the nuclear beta-catenin stimulation ([1]; stimulation, at 2 µM) of the same molecule?
Its nuclear beta-catenin stimulation is -1.5%.

And the insulin secretion stimulation [2]?
Its insulin secretion stimulation is -1.25% (inactive).

What about the viability decrease [3] of the same molecule?
Its viability decrease is -0.8% (inactive).

And the tube area decrease [4]?
Its tube area decrease is 9.6% (inactive).

And the GLP1 secretion stimulation [5]?
Its GLP1 secretion stimulation is -1.3% (inactive).

What about the inhibition of viability [6] of the same molecule?
Its inhibition of viability is 12.6% (inactive).

What about the viability decrease (inhibition) [7] of the same molecule?
Its viability decrease (inhibition) is 13.1% (inactive).

And the viability decrease (inhibition) [8]?
Its viability decrease (inhibition) is 4.4% (inactive).

What does the source list for `COc1ccc(S(=O)(=O)Nc2nnc(CC(C)C)s2)cc1`?
nuclear beta-catenin stimulation ([1]; at 10 µM): -0.3% (inactive); nuclear beta-catenin stimulation ([1]; stimulation, at 2 µM): -0.5%; insulin secretion stimulation [2]: 5.1% (inactive); viability decrease [3]: -9.2% (inactive); tube area decrease [4]: -5.8% (inactive); GLP1 secretion stimulation [5]: -1.9% (inactive); inhibition of viability [6]: -18.3% (inactive); viability decrease (inhibition) [7]: 13.7% (inactive); viability decrease (inhibition) [8]: -19.8% (inactive)

For `O=C(O)Cc1cn(-c2ccccc2)nc1-c1ccc(Cl)cc1`, which nuclear beta-catenin stimulation ([1]; at 10 µM) is on record?
Its nuclear beta-catenin stimulation is 8.7% (inactive).

And the nuclear beta-catenin stimulation ([1]; stimulation, at 2 µM)?
The nuclear beta-catenin stimulation was 1.2%.

And the insulin secretion stimulation [2]?
The insulin secretion stimulation was 0.6% (inactive).

And the viability decrease [3]?
The viability decrease was 20.4% (inactive).

And the tube area decrease [4]?
The tube area decrease was -3.1% (inactive).

And the GLP1 secretion stimulation [5]?
The GLP1 secretion stimulation was -0.7% (inactive).

What about the inhibition of viability [6] of the same molecule?
Its inhibition of viability is 16.8% (inactive).

What about the viability decrease (inhibition) [7] of the same molecule?
The viability decrease (inhibition) was 16.1% (active).

And the viability decrease (inhibition) [8]?
Its viability decrease (inhibition) is 7.8% (inactive).

For `CC(C)C(=O)OCc1cccc(OC(=O)[C@@H]2N3C(=O)[C@@H](NC(=O)Cc4ccccc4)[C@H]3SC2(C)C)c1`, which nuclear beta-catenin stimulation ([1]; at 10 µM) is on record?
Its nuclear beta-catenin stimulation is 0.9% (inactive).

And the nuclear beta-catenin stimulation ([1]; stimulation, at 2 µM)?
The nuclear beta-catenin stimulation was -0.1%.

And the insulin secretion stimulation [2]?
The insulin secretion stimulation was 2.2% (inactive).

And the viability decrease [3]?
The viability decrease was 117% (active).

And the tube area decrease [4]?
The tube area decrease was -4.7% (inactive).

And the GLP1 secretion stimulation [5]?
Its GLP1 secretion stimulation is 3.4% (inactive).

What about the inhibition of viability [6] of the same molecule?
Its inhibition of viability is 123% (active).

And the viability decrease (inhibition) [7]?
Its viability decrease (inhibition) is 60.1% (active).

And the viability decrease (inhibition) [8]?
Its viability decrease (inhibition) is 10.1% (inactive).

For `O=C(Cn1ccnc1[N+](=O)[O-])NCc1ccccc1`, which nuclear beta-catenin stimulation ([1]; at 10 µM) is on record?
The nuclear beta-catenin stimulation was -0.6% (inactive).

And the nuclear beta-catenin stimulation ([1]; stimulation, at 2 µM)?
The nuclear beta-catenin stimulation was 0.4%.

What about the insulin secretion stimulation [2] of the same molecule?
The insulin secretion stimulation was -1.9% (inactive).

What about the viability decrease [3] of the same molecule?
Its viability decrease is -22.5% (inactive).

And the tube area decrease [4]?
The tube area decrease was -8.5% (inactive).

What about the GLP1 secretion stimulation [5] of the same molecule?
The GLP1 secretion stimulation was -4.4% (inactive).

What about the inhibition of viability [6] of the same molecule?
Its inhibition of viability is 1.8% (inactive).

What about the viability decrease (inhibition) [7] of the same molecule?
The viability decrease (inhibition) was 7.9% (inactive).

And the viability decrease (inhibition) [8]?
Its viability decrease (inhibition) is 1% (inactive).

Which results are given for `N[C@H](C(=O)O)c1ccc(O)cc1`?
nuclear beta-catenin stimulation ([1]; at 10 µM): 2.5% (inactive); nuclear beta-catenin stimulation ([1]; stimulation, at 2 µM): 3.1%; insulin secretion stimulation [2]: 5.2% (inactive); viability decrease [3]: -0.7% (inactive); tube area decrease [4]: -7.9% (inactive); GLP1 secretion stimulation [5]: -2.9% (inactive); inhibition of viability [6]: 6% (inactive); viability decrease (inhibition) [7]: 13.1% (inactive); viability decrease (inhibition) [8]: -2.7% (inactive)

What does the source list for `CCCCOC(=O)CC(CC(=O)OCCCC)(OC(C)=O)C(=O)OCCCC`?
nuclear beta-catenin stimulation ([1]; at 10 µM): -0.3% (inactive); nuclear beta-catenin stimulation ([1]; stimulation, at 2 µM): 0.1%; insulin secretion stimulation [2]: 6.2% (inactive); viability decrease [3]: 30.4% (inactive); tube area decrease [4]: 2.1% (inactive); GLP1 secretion stimulation [5]: 0.1% (inactive); inhibition of viability [6]: 25.9% (inactive); viability decrease (inhibition) [7]: 62.1% (active); viability decrease (inhibition) [8]: 26.9% (inactive)

Which results are given for `O=C(O)/C=C\C(=O)O`?
nuclear beta-catenin stimulation ([1]; at 10 µM): 1.1% (inactive); nuclear beta-catenin stimulation ([1]; stimulation, at 2 µM): 1.9%; insulin secretion stimulation [2]: 2.7% (inactive); viability decrease [3]: -27.8% (inactive); tube area decrease [4]: -3.6% (inactive); GLP1 secretion stimulation [5]: -3.8% (inactive); inhibition of viability [6]: 4.1% (inactive); viability decrease (inhibition) [7]: 33.2% (inactive); viability decrease (inhibition) [8]: -11% (inactive)

From PubChem BioAssay
